p97 ATPase inh = blocks human p97 ATPase activity | 220,000 tested, 0.42% active | inhibition, % at 8 µM | recombinant p97 ATPase, Kinase-Glo ATP luminescence, 3 h | P55072 | AID 1481; in the data active = inhibition above about 15%;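 note: 0% = DMSO vehicle and 100% = wells lacking enzyme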
EP2 modulator = modulators of human EP2 prostaglandin E2 receptor. 260,000 tested, 0.83% active. P43116. EP2-expressing cells, cAMP HTRF FRET, PGE2 co-stimulation. induction, % at 25 µM. AID 940;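 active = compounds whose cAMP rise, as percent of the full-agonist control response, exceeds 60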;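 note: rat C6 glioma line stably carrying human EP2 under a CMV promoter; the protocol text gives 20 µM as final concentration; 100% = response of wells given 1 µM PGE2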
Target sequence (P43116 whole entry, looked up): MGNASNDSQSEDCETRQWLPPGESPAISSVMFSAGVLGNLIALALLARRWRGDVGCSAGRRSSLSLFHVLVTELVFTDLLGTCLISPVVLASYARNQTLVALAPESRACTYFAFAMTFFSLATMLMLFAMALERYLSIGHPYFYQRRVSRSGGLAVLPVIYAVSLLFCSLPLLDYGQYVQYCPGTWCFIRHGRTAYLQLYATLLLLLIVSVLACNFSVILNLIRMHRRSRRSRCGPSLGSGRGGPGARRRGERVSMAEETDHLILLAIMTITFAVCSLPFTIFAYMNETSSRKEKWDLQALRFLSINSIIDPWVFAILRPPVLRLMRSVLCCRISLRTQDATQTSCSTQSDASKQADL
EP2 antag = blocks the human prostaglandin E2 receptor EP2; C6 glioma cells expressing human EP2, cAMP TR-FRET; cells stimulated with saturating PGE2; inhibition, % at 25 µM; 260,000 tested, 0.52% active;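 active = percent inhibition above 40 after rounding to a whole number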;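 note: rat C6 glioma host cells with rolipram phosphodiesterase inhibitor present; the protocol text gives 20 µM as final concentration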
Hck Nef HTS = inhibitors of human Hck kinase activated by Nef. P08631. 220,000 tested, 0.68% active. Recombinant Hck-YEEI plus Nef, Z-Lyte FRET kinase assay. AID 463187. inhibition, % at 20 µM;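 active = Hck-Nef kinase inhibition above about 50%, limit read from the data; inactive = inhibition below that limit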;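 note: 0% = DMSO with Hck plus Nef and 100% = Hck alone without Nef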
Arbovirus anti = blocks arbovirus infection | 200,000 tested, 0.37% active | arbovirus infection cell-based antiviral screen | inhibition, % at 10 µM | AID 1251; in the data active = inhibition above about 30%
Numbers without * were called inactive; · = no result shown; ! = not confirmed by another sample. Shown are actives, neighbours in structure and some others; about 2.4% of the full set was active somewhere.

SMILES | p97 ATPase inh | EP2 modulator | EP2 antag | Hck Nef HTS | Arbovirus anti
c1ccc2c[n+](CCCC[n+]3ccc4ccccc4c3)ccc2c1 | · | -5 | 43* | · | ·
O=C(NCc1ccccn1)c1cc2nc(-c3ccco3)cc(C(F)(F)F)n2n1 | · | -36 | 10 | · | ·
N#C/C(=C\c1cccs1)C(=O)c1ccccc1Cl | 4 | -58 | 113* | 28 | ·
COCCn1c(-c2ccc(Cl)cc2)cnc1SCC(=O)NC1CCCCC1C (stereo unspecified) | · | 28 | 12 | · | ·
COc1ccc(N2CCN(S(=O)(=O)c3ccc(S(=O)(=O)NC4CC4)cc3)CC2)cc1 | · | 10 | 5 | · | ·
COc1c(C)cccc1C(=O)NC(=S)Nc1cccc2nsnc12 | 3 | -80 | 129* | 19 | -10
CCNC(=O)c1c(O)c2cc(OC)c(OC)cc2[nH]c1=O | · | -13 | 9 | · | ·
COC(=O)c1ccc(C(=O)OC)c(NC(=O)Oc2ccccc2)c1 | 3 | 16 | 10 | 58* | -2
O=C(Cc1ccc(-c2ccccc2)cc1)N1CCCC(c2nc(-c3ccncc3)n[nH]2)C1 (stereo unspecified) | · | -44 | · | · | ·
C=CCn1c(N)c(C(=O)NCC2CCCO2)c2nc3ccccc3nc21 (stereo unspecified) | -2 | -26 | 14 | 55* | -16
Cc1cc(Cc2cc(Cc3cc(C)cc(C(C)(C)C)c3O)c(C)cc2C)c(O)c(C(C)(C)C)c1 | · | 19 | 52* | · | ·
COc1ccc(CCC(=O)Nc2sccc2C#N)cc1 | 5 | -1 | 5 | 59* | 1
Cc1ccc(C(=O)c2coc3cc([N+](=O)[O-])c(O)c([N+](=O)[O-])c23)cc1 | 3 | 24 | 7 | 5 | 37*
Cc1cc2nc(CCN3CCOCC3)n(S(=O)(=O)c3ccc(C(C)(C)C)cc3)c2cc1C | -9 | 61* | 2 | 6 | 4
CCOc1cccc2sc(NN)nc12 | 0 | -17 | 7 | 10 | 38*
Cc1ccc(-c2cc(N)c(=O)n(CC(=O)NC3CCCCCCC3)n2)o1 | · | -78 | 5 | · | ·
CCOC(=O)c1cc(C)sc1NC(=O)c1ccccc1Cl | · | 71* | 9 | · | ·
S=c1[nH]nc(Cc2cccs2)n1-c1ccccc1 | 2 | 4 | · | 0 | 7
CCN1CCN(Cc2c(O)c(Cl)cc3c(C)cc(=O)oc23)CC1 | -2 | 30 | 3 | 149* | 1
C=C(C)CSc1nc2c(c(=O)n(C)c(=O)n2C)n1Cc1ccc(Cl)cc1 | · | 61* | 7 | · | ·
Cc1ccc(-c2nc(NC(=O)c3cccs3)sc2C)c(C)c1 | · | -3 | 4 | · | ·
Nc1nc(SCC2CCCCC2[N+](=O)[O-])c2[nH]cnc2n1 (stereo unspecified) | · | -7 | 16 | · | ·
N#C/C(=C(/O)CSc1ccccc1C(=O)O)c1nc2ccccc2s1 | 16* | 15 | 13 | 1 | -1
N#CC(=NCCO)C1=C(O)c2ccccc2C1=O | · | -3 | 12 | · | ·
CCOC(=O)c1cnc(-n2nc(C)cc2C)nc1Nc1ccc(N(C)C)cc1 | -5 | 62* | 7 | -1 | -22
SMILES | p97 ATPase inh | EP2 modulator | EP2 antag | Hck Nef HTS | Arbovirus anti
O=C(CSc1nc2ncc(Cl)cc2[nH]1)NCC(=O)Nc1ccc(F)c(F)c1F | -2 | 13 | 10 | 61* | ·
CCN(C(=O)Cn1nc(C(=O)O)c2ccccc2c1=O)C1CCCCC1 | -7 | 3 | 6 | -29 | 3
Cc1csc(NC(=O)CCC(=O)N(CC(=O)NC2CCCC2)Cc2cccs2)n1 | · | -9 | 13 | · | ·
CC1=NN(c2ccc(C(=O)O)c(N)c2)C(=O)C1 | 10 | 29 | 5 | 41 | 4
O[C@@H](c1cc(C(F)(F)F)nc2c(Cl)cc(Cl)cc12)[C@@H]1CCCCN1 | · | 14 | 58* | · | ·
CCc1nc(NCc2ccccc2)c(C#N)c2c1CCCC2 | 4 | 64* | 2 | 2 | -10
Nc1c(S(=O)(=O)c2cccs2)c2nc3ccccc3nc2n1/N=C/c1cccc(O)c1 | 4 | -7 | 41* | 1 | -29
COc1ccc(NC(=O)/C(Cl)=C(/Cl)S(=O)Cc2ccc(Cl)cc2)cn1 (stereo unspecified) | 20* | -71 | 16 | 21 | -34
Nc1nc(-c2cc(-c3cccc4ccccc34)nc(N)n2)cc(-c2cccc3ccccc23)n1 | · | -10 | 57* | · | ·
Nc1nc(/C=C/c2c[nH]c3ccccc23)nc(-c2ccccc2O)n1 | · | -117 | 91* | · | ·
CC1CCN(c2nc3c(c(=O)[nH]2)CCN(C(=O)c2cnccn2)C3)CC1 | · | -7 | 5 | · | ·
NC(=O)c1c(NC(=O)c2cccs2)sc2c1CCCCCC2 | -6 | 1 | 14 | 48 | 1
CCOC(=O)CSc1ccc(-c2nc3cc(C)c(C)cc3[nH]2)cn1 | -5 | -62 | 57*! | -1 | -4
Cc1ccc(-c2n[nH]c(CNC(=O)C3(c4ccc(Cl)cc4)CCC3)n2)cc1 | · | -65 | 7 | · | ·
Cc1cc2c(C)ccc(C)c2nc1SCC(=O)O | · | 79* | 14 | · | ·
Cc1sc2ncnc(N(C)Cc3ccco3)c2c1C | -5 | 39 | 7 | 2 | 3
C[N+](C)(C)CCCSc1nc2ccccc2[nH]1 | · | 21 | 42* | · | ·
COc1cc(C(=O)NCCc2c[nH]c3ccccc23)ccc1OCc1c(C)noc1C | 8 | -103 | 88* | 20 | -20
COC(=O)c1cc(F)c(-n2cncn2)c(F)c1 | -3 | 1 | 10 | 2 | 7
Cc1ccc2nc3c(cc(C(=O)NCc4ccccc4)c(=N)n3C(C)C)c(=O)n2c1 | · | 11 | 12 | · | ·
O=C(O[C@@H]1Cc2c(O)cc(O)cc2O[C@@H]1c1cc(O)c(O)c(O)c1)c1cc(O)c(O)c(O)c1 | 42* | 28 | 12 | · | -8
Cc1ccc2cc(C(c3nnnn3CC3CCCO3)N3CCN(Cc4ccccc4)CC3)c(=O)[nH]c2c1 (stereo unspecified) | · | -30 | 2 | · | ·
COC(=O)Cn1cc(CN2CCC(O)(c3ccccc3F)CC2)c2ccccc21 | · | -97 | 4 | · | ·
NCCn1c(C(F)(F)F)nc2ccccc21 | · | -8 | 12 | · | ·
CCc1nc(NCCC(C)C)c(C#N)c2c1CCCC2 | 7 | 43 | 12 | 8 | -5
O=C(O)c1cc(-c2ccc(/C=C3\NC(=O)N(c4ccccc4)C3=O)o2)ccc1Cl | 11 | -21 | 7 | -6 | ·
NC(=S)n1[nH]c(-c2ccc([N+](=O)[O-])cc2)c(N=Nc2ccccc2[N+](=O)[O-])c1=O | -3 | -50 | 4 | 45 | -10
O=C(CN1CCC(c2ccc3c(c2)OCO3)CC1)NC1CCCC1 | · | -66 | · | · | ·
COC(=O)/C=C1\OC(c2ccccc2)=CC1=O | 3 | -121 | 124* | 2 | -5
CC(C)NC(=O)Cn1nc(-c2ccc(F)cc2)n(-c2ccncc2)c1=O | · | -27 | 4 | · | ·
